# Measurements published in PubChem BioAssay (NCI).
# This is part of a sample that, as a whole, favours compounds with a hit. Of some 83,000 tested, about 20% had one in any assay.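 Single-dose data. Exposure time 48 hours. Values below 10 considered active.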 A number with no mark means an inactive call. The source made the active and inactive calls.
# System: U251 CNS
# Assay: NCI-60 one-dose screen, 48 h (100 = growth as untreated, 0 = no growth, -100 = all killed)
# Details: 10 µM unless noted
row,Structure (SMILES),growth
1,C#CCOc1cccc(Nc2ncnc3ccc(NC(=O)CCl)cc23)c1,-60.7% (active)
2,Cc1ccc(C(C(N)=O)C(C(N)=O)c2ccccc2)cc1 (stereo unspecified),104%
3,COc1cc2c(c(OC)c1OC)-c1ccc(OC)c(=O)cc1[C@@H](NC(=O)CCl)CC2,4.55% (active)
4,CCOc1ccc(NC(=O)CSc2oc(-c3ccccc3)nc2S(=O)(=O)c2ccc(F)cc2)cc1,53.4%
5,N#CC1=C(N)Oc2c(sc3c(F)cccc23)C1c1ccc(F)cc1 (stereo unspecified),22.2%
6,Clc1ccc(Nc2nnc(COc3ccccc3)c3ccccc23)cc1,-12.7% (active)
7,Cc1ccc(C2=Nc3c(N)ncnc3NC(c3ccc4c(c3)OCO4)C2)cc1 (stereo unspecified),46.9%
8,Cc1cc(Cl)ccc1NC(=O)c1cc2ccccc2cc1O,-14% (active)
9,CC(C)n1cnc2c(=S)nc[nH]c21,98.9%
10,CCOC(=O)CNP(=O)(OC[C@@H](Cc1ccccc1)NC(=O)c1cc2ccccc2s1)Oc1ccccc1 (stereo partly specified),66.5%
11,Brc1ccc2[nH]cc(-c3nonc3-c3c[nH]c4ccccc34)c2c1,43.3%
12,CN(C)CCCC1(c2ccc(F)cc2)OCc2cc(-c3cccc4[nH]ccc34)ccc21 (stereo unspecified),-24.1% (active)
13,C1=C(N2CCCC2)CCC1,99.4%
14,COc1ccc(C(=S)N2CCN(c3ccccc3Cl)CC2)cc1OC,102%
15,Cc1cc(=O)[nH]c2c(C#N)cnn12,102%
16,CCCCCOc1ccc(C(=O)/C(Br)=C/C(=O)O)cc1,86.7%
